Consider 35 compounds from PubChem BioAssay (NCATS).

Inconclusive results are not listed. Entries that show only a call come without a potency. The source made the active and inactive calls. The call rests on the fitted dose curve; in most records, active means well fitted inhibition curve with a large enough effect; inconclusive means small, poorly fitted or top-dose-only effect; inactive means flat fitted curve, though single readings scatter.

This experiment deals with Glutathione peroxidase 1 (Homo sapiens) (UniProt P07203). Description: Primary qHTS Assay for Inhibitors of Recombinant Selenoprotein Glutathione Peroxidase 1 (GPX1) (AID 1845191). Further: nearly all actives have a fitted effect of over 65% in size. The note with it: recombinant GPX1, GR-coupled NADPH fluorescence, 15 min; series mostly up to 48.8 µM. Summed up: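 GR-coupled assay: compounds preincubated 30 min at room temperature with GPX1, then reaction started with CHP; final 10 nM GPX1, 1 mM GSH, 0.5 mM CHP, 0.5 mM NADPH, 100 nM GR, 0.01% BSA, pH 7.5 Tris buffer. NADPH fluorescence (340/450 nm) read at 0 and 15 min.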
Chain of Glutathione peroxidase 1 (Homo sapiens) (P07203 whole entry, looked up): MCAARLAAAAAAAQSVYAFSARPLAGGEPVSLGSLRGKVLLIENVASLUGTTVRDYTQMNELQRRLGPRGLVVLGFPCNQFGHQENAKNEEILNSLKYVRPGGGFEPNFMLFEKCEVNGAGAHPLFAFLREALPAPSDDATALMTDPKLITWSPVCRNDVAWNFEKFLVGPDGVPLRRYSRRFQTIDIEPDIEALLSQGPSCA
`CN(C)c1nc(Cc2ccc(NC(=O)c3ccc(C(F)(F)F)cc3)cc2)nc(N(C)C)c1CC(=O)O`: the Potency entry is “inactive”.
The value for `CN(C)N=Nc1nc[nH]c1C(N)=O` was “inactive”; that for `O=C(NC[C@H](O)CO)c1ccncc1Nc1ccc(I)cc1F` was “inactive”.
With `Cc1ccccc1C(=O)c1ccc(Nc2ccc(Br)cc2N)cc1Cl` the entry was “inactive”; with `CCOC(=O)N1c2ccc(C(F)(F)F)cc2[C@@H](N(Cc2cc(C(F)(F)F)cc(C(F)(F)F)c2)C(=O)OC)C[C@H]1CC`, “inactive”.
For the compound `O=c1[nH]nc(OCCCc2ccc(Cl)cc2)c(NCc2cccnc2)c1Br`, the Potency entry was “inactive”.
With `NCC1CCC(C(=O)O)CC1` (stereo not given) the entry was “inactive”; with `CCCC1OC2C[C@@H]3[C@H]4CCC5=CC(=O)C=C[C@]5(C)[C@H]4C(O)C[C@]3(C)[C@]2(C(=O)CO)O1` (stereo not given in full), “inactive”; with `CCCCCCCCCCCCCC(=O)N[C@H](CO)[C@H](O)c1ccc([N+](=O)[O-])cc1`, “inactive”.
`C#CCN(C)CC1=Cc2ccccc2Oc2ccccc21`: the Potency entry was “inactive”.
With `C[C@@H](O)[C@H]1C(=O)N2C(C(=O)OCOC(=O)C(C)(C)C)=C(SC3CN(C4=NCCS4)C3)[C@H](C)[C@H]12` the entry was “inactive”; with `CN1C(=O)C[C@H](C(=O)N[C@@H](Cc2cnc[nH]2)C(=O)N2CCC[C@@H]2C(N)=O)NC1=O`, “inactive”; with `C[C@H]1COC2=C1C(=O)C(=O)c1c2ccc2c1CCCC2(C)C`, “inactive”.
With `CCCCCCCCCCCCCCCC(=O)O[C@H]1[C@@H](O)[C@@H](O)[C@@H]([C@H](NC(=O)[C@@H]2C[C@@H](CCC)CN2C)[C@H](C)Cl)O[C@@H]1SC` the entry was “inactive”.
The value for `CN1CC(=O)NC1=NC(=O)Nc1cccc(Cl)c1` was “inactive”; that for `CC(C)Oc1cc(Nc2nc(N[C@@H](C)c3ccc(F)cn3)ncc2Cl)[nH]n1` was “inactive”; that for `CC(NCCc1ccc(O)cc1)C(O)c1ccc(O)cc1` (stereo not given) was “inactive”.
In the case of `C[C@@H](N)c1ccc(C(=O)Nc2ccnc3[nH]ccc23)cc1`, the Potency entry is “inactive”.
For `O=C1CN2Cc3c(ccc(Cl)c3Cl)N=C2N1`, the Potency entry was “inactive”.
The value for `CNc1nc(Nc2ccc(C(=O)N3CCOCC3)cc2OC)ncc1Cl` was “inactive”.
In the case of `Cc1nc(C(=O)NCC(=O)O)c(O)c2ccc(Oc3ccccc3)cc12`, the Potency entry is “inactive”.
For `CO[C@@H]1C(N(C)C(=O)c2ccccc2)C[C@H]2O[C@]1(C)n1c3ccccc3c3c4c(c5c6ccccc6n2c5c31)C(=O)NC4=O` (stereo not given in full), the Potency result is “inactive”.
With `NC[C@H]1O[C@H](O[C@@H]2[C@@H](O)[C@@H](O[C@H]3O[C@H](CO)[C@@H](O)[C@H](N)[C@@H]3O)[C@H](N)C[C@@H]2N)[C@H](O)[C@@H](O)[C@H]1O` the entry was “inactive”; with `Cc1nc2c([nH]1)CCN(C(=O)c1ccc(NC(=O)c3ccccc3-c3ccccc3)cc1)c1ccccc1-2`, “inactive”; with `CN1N=C(N)c2cn([C@@H]3O[C@H](COP(=O)(O)O)[C@@H](O)[C@@H]3O)c3ncnc1c23`, “inactive”.
Consider `Cc1ccc(NC(=O)c2ccc(CN3CCN(C)CC3)cc2)cc1Nc1nc(-c2cccnc2)cs1`, for which the Potency entry was “inactive”.
The value for `COc1cc2nccc(Oc3ccc(NC(=O)Nc4ccc(F)cc4F)c(F)c3)c2cc1OC` was “inactive”; that for `CC(C)(O)CC(=O)NCCn1ccc2ncnc(Nc3ccc(Oc4cccc(C(F)(F)F)c4)c(Cl)c3)c21` was “inactive”; that for `N#Cc1c(N(CC(=O)O)CC(=O)O)sc(C(=O)O)c1CC(=O)O` was “inactive”.
The value for `NC1(C(=O)N[C@@H](CCO)c2ccc(Cl)cc2)CCN(c2ncnc3[nH]ccc23)CC1` was “inactive”; that for `CS(=O)(=O)c1ccc(C2=C(c3ccccc3)C(=O)OC2)cc1` was “inactive”; that for `CC[C@H](C=C[C@@H](C)[C@H]1CC[C@H]2[C@@H]3CC=C4C[C@@H](O)CC[C@]4(C)[C@@H]3CC[C@]12C)C(C)C` was “inactive”.
With `CCCCC(C)(C)[C@H](O)C=C[C@H]1[C@H](O)CC(=O)[C@H]1CC=CCCCC(=O)O` the entry was “inactive”.
As for `COc1c(C)cnc(Cn2cnc3c(Cl)nc(N)nc32)c1C`, the Potency result is “inactive”.
On to `N#CC(c1ccc(Cl)cc1)c1c(Cl)cc(-n2ncc(=O)[nH]c2=O)cc1Cl` (stereo not given), for which the Potency entry was “inactive”.
